Several values for one entry are separate records, joined by “and”; a condition that tells them apart may be missing. Equal values may be shown once. Screen size: about 5,500 compounds; about 2,000 (36%) were called active. Inconclusive results (about 18%) are left out. No stated cut-off is given here; in the data, active means normalized growth mostly below about 0.91 (no sharp cut-off); inconclusive means no clear call, values can overlap the other calls; inactive means mostly above about 0.92. This is one part of the list.
Test: chemical genetic growth profiling, strain panel (AID 1159580);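 further: tested at 20 µM; growth read once vehicle control cultures reached saturation at 30 °C; 1 = growth at the plate median or of vehicle wells; lower values mean less growth of the strain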
Conditions: S. cerevisiae deletion strains, growth OD

Measured: normalized growth

CC1COc2c(N3CCN(C)CC3)c(F)cc3c(=O)c(C(=O)O)cn1c23 (stereo not drawn)
inactive: locus YAL013W, strain DEP1, active compounds read low 0.993 | locus YAL021C, strain ccr4, active compounds read low 0.99 | locus YAL026C, strain drs2, active compounds read low 0.987 | locus YAL030W, strain snc1, active compounds read low 0.988 | locus YAL040C, strain CLN3, active compounds read low 1.03 | locus YBL061C, strain skt5, active compounds read low 0.983 | locus YBR009C, strain hhf1, active compounds read low 1 | locus YBR021W, strain FUR4, active compounds read low 1.01 | locus YBR023C, strain chs3, active compounds read low 0.98 | locus YBR171W, strain sec66, active compounds read low 0.964 | locus YBR229C, strain ROT2, active compounds read low 1.01 | locus YBR231C, strain swc5, active compounds read low 0.991 | locus YBR279W, strain paf1, active compounds read low 0.992 | locus YCL011C, strain gbp2, active compounds read low 0.98 | locus YCL016C, strain dcc1, active compounds read low 0.985 | locus YCL029C, strain bik1, active compounds read low 1.01 | locus YCL061C, strain MRC1 (second series), active compounds read low 1 | locus YCL061C, strain MRC1, active compounds read low 0.982 | locus YCL069W, strain vba3, active compounds read low 0.99 | locus YCR088W, strain abp1, active compounds read low 0.986 | locus YDL005C, strain med2, active compounds read low 0.974 | locus YDL035C, strain GPR1, active compounds read low 1.03 | locus YDL040C, strain nat1, active compounds read low 0.988 | locus YDL074C, strain BRE1, active compounds read low 1.02 | locus YDL101C, strain DUN1, active compounds read low 1.01 | locus YDL134C, strain PPH21, active compounds read low 1.01 | locus YDL185W, strain tfp1, active compounds read low 1.05 | locus YDL192W, strain arf1, active compounds read low 1.01 | locus YDR001C, strain nth1, active compounds read low 0.982 | locus YDR069C, strain doa4, active compounds read low 1.01 | locus YDR101C, strain arx1, active compounds read low 1 | locus YDR137W, strain rgp1, active compounds read low 0.954 | locus YDR159W, strain sac3, active compounds read low 1.01 | locus YDR162C, strain NBP2, active compounds read low 1.01 | locus YDR195W, strain ref2 0.996 | locus YDR297W, strain sur2, active compounds read low 0.985 | locus YDR318W, strain mcm21, active compounds read low 1.01 | locus YDR334W, strain swr1, active compounds read low 0.975 | locus YDR335W, strain msn5, active compounds read low 0.997 | locus YDR363W, strain ESC2, active compounds read low 1.01 | locus YDR388W, active compounds read low 1.01 | locus YDR392W, strain spt3, active compounds read low 0.903 | locus YDR502C, strain sam2, active compounds read low 1.01 | locus YEL003W, strain gim4, active compounds read low 1 | locus YEL037C, strain rad23, active compounds read low 0.979 | locus YEL061C, strain CIN8 (second series), active compounds read low 0.985 | locus YEL061C, strain CIN8, active compounds read low 1.01 | locus YER002W, strain NOP16, active compounds read low 0.981 | locus YER015W, strain faa2, active compounds read low 0.99 | locus YER016W, strain bim1, active compounds read low 1.01 | locus YER110C, active compounds read low 1.02 | locus YER111C, strain swi4, active compounds read low 0.983 | locus YER155C, strain BEM2 (second series), active compounds read low 0.978 | locus YER155C, strain BEM2, active compounds read low 1.01 | locus YER167W, strain BCK2, active compounds read low 1.01 | locus YFR010W, strain ubp6, active compounds read low 0.978 | locus YGL078C, strain dbp3, active compounds read low 1.01 | locus YGL086W, strain mad1, active compounds read low 1 | locus YGL167C, strain pmr1, active compounds read low 0.985 | locus YGL173C, strain kem1, active compounds read low 0.975 | locus YGL227W, strain vid30, active compounds read low 0.991 | locus YGL240W, strain doc1, active compounds read low 0.996 | locus YGL248W, strain PDE1, active compounds read low 1 | locus YGL253W, strain hxk2, active compounds read low 0.995 | locus YGR135W, strain pre9, active compounds read low 1.01 | locus YGR229C, strain SMI1, active compounds read low 1.03 | locus YGR252W, strain gcn5, active compounds read low 1.01 | locus YHR013C, strain ard1, active compounds read low 0.961 | locus YHR027C, strain rpn1, active compounds read low 0.986 | locus YHR030C, strain SLT2, active compounds read low 1.01 and 0.988 | locus YHR079C, strain IRE1 (second series), active compounds read low 1.01 | locus YHR079C, strain IRE1, active compounds read low 0.988 | locus YHR094C, strain hxt1, active compounds read low 1.02 | locus YHR129C, strain ARP1, active compounds read low 1 | locus YHR142W, strain chs7, active compounds read low 0.956 | locus YHR200W, strain rpn10, active compounds read low 1.01 | locus YIL066C, strain RNR3, active compounds read low 1.01 | locus YIL073C, strain SPO22, active compounds read low 1.1 | locus YIL125W, strain kgd1, active compounds read low 1.01 | locus YIR030C, strain dcg1, active compounds read low 1.01 | locus YJL092W, strain hpr5, active compounds read low 0.983 | locus YJL095W, strain BCK1 (second series), active compounds read low 0.993 | locus YJL095W, strain BCK1, active compounds read low 1 and 0.976 | locus YJL115W, strain asf1, active compounds read low 0.971 | locus YJL129C, strain trk1, active compounds read low 0.987 | locus YJL134W, strain LCB3, active compounds read low 1.01 | locus YJL154C, strain vps35, active compounds read low 0.982 | locus YJL164C, strain tpk1, active compounds read low 0.987 | locus YJL166W, strain qcr8, active compounds read low 0.969 | locus YJL168C, strain set2, active compounds read low 1.01 | locus YJL187C, strain SWE1 (second series), active compounds read low 1 | locus YJL187C, strain SWE1, active compounds read low 0.987 | locus YJR043C, strain POL32, active compounds read low 1.02

Reference: PubChem BioAssay AID1159580 (chemical genetic matrix, 2015)
